{"source": "paper PMC7819943", "about": "“Rice protein-binding microarrays: a tool to detect cis-acting elements near promoter regions in rice”", "note": "In all, about 35,000 sequences were measured (“fluorescence intensity (a.u.)”: median about 10,000, highest 2% from about 52,000 on). The sample holds the highest values, similar sequences and a random draw of the others, so the mix is not that of the screen.", "data": [{"molecular_target": "T1, OsWOX13 (Oryza sativa, UniProt Q5QMM3 1-267)", "T1 sequence": "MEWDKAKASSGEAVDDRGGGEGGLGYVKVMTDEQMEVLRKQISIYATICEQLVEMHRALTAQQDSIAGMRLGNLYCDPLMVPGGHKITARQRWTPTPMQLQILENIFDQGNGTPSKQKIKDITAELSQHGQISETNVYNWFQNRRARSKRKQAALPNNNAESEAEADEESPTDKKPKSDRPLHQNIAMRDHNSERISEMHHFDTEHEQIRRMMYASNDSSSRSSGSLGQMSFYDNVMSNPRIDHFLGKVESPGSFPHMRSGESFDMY", "assay": "protein-binding microarray (RPBM); PBS, 2% BSA, 51.3 ng/ul salmon testes DNA, 50 uM zinc acetate, 200 nM TF, 25 C, 1 h; high values mean tight binding", "settings": "protein: recombinant; tags: N-terminal polyhistidine and DsRed monomer fusion (pET32a); label: CyDye5-dUTP incorporated in the synthesized complementary strand; 3' TTTTT single-stranded linker to array surface; dsDNA, one strand shown", "procedure,_shortened": "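Binding signal is reported as fluorescence intensity per feature (arbitrary units) from an Axon 4000B scanner. Incubation used 200 nM of each Ni–NTA-purified, N-terminally polyhistidine- and DsRed-fused transcription factor from E. coli BL21-CodonPlus on a double-stranded custom Agilent array for 1 h at 25 °C, with 50 µM zinc acetate in the buffer, followed by washing.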", "values": [{"sequence": "AAAATATCAATTGGCCATAATCATTGTAAGCACTATACAGCGGAGTCACCTAGTGCAG", "binding signal": "7780 fluorescence intensity (a.u.)"}, {"sequence": "TGATTGATTGCTTGATTGGGAGTGTCCTTTGGGCGAGCTGCGGAGTCACCTAGTGCAG", "binding signal": "64900 fluorescence intensity (a.u.)"}, {"sequence": "ATCTGTGTAGTCAATTATATTCTCCCTGGGGCCAAACGAACGGAGTCACCTAGTGCAG", "binding signal": "4100 fluorescence intensity (a.u.)"}, {"sequence": "AGCCTAATTACGCCATGATTTGACAATGTGGTGCTACAGTCGGAGTCACCTAGTGCAG", "binding signal": "58300 fluorescence intensity (a.u.)"}, {"sequence": "TAATTTTCTGAGTGATCAAATAATTGACCATAATTTTCCACGGAGTCACCTAGTGCAG", "binding signal": "8420 fluorescence intensity (a.u.)"}, {"sequence": "TTTAATTTACAGTTAAATTAACTTAATCTGTAAAAGGGATCGGAGTCACCTAGTGCAG", "binding signal": "57500 fluorescence intensity (a.u.)"}, {"sequence": "GATGAAACATATATTGACTGTAACATGTAGATTACATGATCGGAGTCACCTAGTGCAG", "binding signal": "6110 fluorescence intensity (a.u.)"}, {"sequence": "TATATATGAGCTATTAGATTGGCTATGGATGAATTGGAGCCGGAGTCACCTAGTGCAG", "binding signal": "4900 fluorescence intensity (a.u.)"}, {"sequence": "TTGCTAATTAATTTATGTTAATTAGTAGCTAACCTAGCTGCGGAGTCACCTAGTGCAG", "binding signal": "65200 fluorescence intensity (a.u.)"}, {"sequence": "TTAGTTTATACTCAATTAATCATTCGCTAATGGCTTACCTCGGAGTCACCTAGTGCAG", "binding signal": "5920 fluorescence intensity (a.u.)"}, {"sequence": "TAATAATTGATTAAACAGAGCAAATTTTAGCTTGCAGATACGGAGTCACCTAGTGCAG", "binding signal": "48500 fluorescence intensity (a.u.)"}, {"sequence": "GACTAACACCCTAGACTGATTAATCAAAGCATTGTGCATGCGGAGTCACCTAGTGCAG", "binding signal": "16800 fluorescence intensity (a.u.)"}, {"sequence": "GTAGGATTGGATGGATATAGGAGCCTGCCTTGCCTTCCTCCGGAGTCACCTAGTGCAG", "binding signal": "6030 fluorescence intensity (a.u.)"}, {"sequence": "CGTAAACAAATAGGTCCAACATAATTTAACCTTCATAGAGCGGAGTCACCTAGTGCAG", "binding signal": "5570 fluorescence intensity (a.u.)"}, {"sequence": "AGACGCATCTCCTCAATCATGCATCAACGTGCGTCATCTGCGGAGTCACCTAGTGCAG", "binding signal": "3790 fluorescence intensity (a.u.)"}, {"sequence": "GTTGCATATCAATCATCAAGAATCTCTTCAGAAAGAGGAGCGGAGTCACCTAGTGCAG", "binding signal": "14000 fluorescence intensity (a.u.)"}, {"sequence": "GTTAAATTTAAACTTGTATATTTGTGAAGTGATACATCACCGGAGTCACCTAGTGCAG", "binding signal": "17300 fluorescence intensity (a.u.)"}, {"sequence": "ACACAACTTGTTAATTTGACCTGTAGCCCCATCATGTACACGGAGTCACCTAGTGCAG", "binding signal": "3150 fluorescence intensity (a.u.)"}, {"sequence": "ATTCATGAATATATGAAACCTGATTGCAAATGTGCAAATCCGGAGTCACCTAGTGCAG", "binding signal": "4970 fluorescence intensity (a.u.)"}, {"sequence": "TGCCTAATTGTTGCCATTGATTTGTTAGCCACACCTTTGGCGGAGTCACCTAGTGCAG", "binding signal": "40300 fluorescence intensity (a.u.)"}, {"sequence": "TGTTAGACTATGCCATCAATTGTAATTGTTGGTTCTGATGCGGAGTCACCTAGTGCAG", "binding signal": "4250 fluorescence intensity (a.u.)"}, {"sequence": "GCAAAATTGGTTTCATCAACTATTGAGTGGGTGTGCACTGCGGAGTCACCTAGTGCAG", "binding signal": "9640 fluorescence intensity (a.u.)"}, {"sequence": "TTGTAATTGATTGTGGCCCATCAACTATTGCCATCACTGGCGGAGTCACCTAGTGCAG", "binding signal": "64900 fluorescence intensity (a.u.)"}, {"sequence": "TTTGATTGATGGCCATAAGTTGCCACACTTTGCCACACTTCGGAGTCACCTAGTGCAG", "binding signal": "53800 fluorescence intensity (a.u.)"}, {"sequence": "ATATTGATTGCATAAAGAAAGTTCGGTCCTGTTCACTTTGCGGAGTCACCTAGTGCAG", "binding signal": "39900 fluorescence intensity (a.u.)"}, {"sequence": "TCAAATAATTAGAAGGGGTGAGACTTCGAATCCAAGTCGTCGGAGTCACCTAGTGCAG", "binding signal": "14400 fluorescence intensity (a.u.)"}, {"sequence": "TAATTATTGAACACACTAATTAAGTATTACGATGCACCTCCGGAGTCACCTAGTGCAG", "binding signal": "6340 fluorescence intensity (a.u.)"}, {"sequence": "TAGATAGATAGAATTGAATGGTGACCTCAGCTCCAGCTTCCGGAGTCACCTAGTGCAG", "binding signal": "16200 fluorescence intensity (a.u.)"}, {"sequence": "GGTGAATTGAATGGTTGATTGCCTATCTCATCTTCCGCAGCGGAGTCACCTAGTGCAG", "binding signal": "64100 fluorescence intensity (a.u.)"}, {"sequence": "GCTAATTAAATTAATAATTCATCTTAGGAATCACAGCGTCCGGAGTCACCTAGTGCAG", "binding signal": "39000 fluorescence intensity (a.u.)"}, {"sequence": "ATAACGAACGGATGAGATTGATCGCTACAATACTCTAGAGCGGAGTCACCTAGTGCAG", "binding signal": "4050 fluorescence intensity (a.u.)"}, {"sequence": "TTTTGATTTGCCACATTTGCAGTGGCATGGATCCAATTAACGGAGTCACCTAGTGCAG", "binding signal": "15000 fluorescence intensity (a.u.)"}, {"sequence": "GTTTGATTGATTGATTTCGTGTACCATGCGGACTTCAGATCGGAGTCACCTAGTGCAG", "binding signal": "65100 fluorescence intensity (a.u.)"}, {"sequence": "GGCGTATTTCCCAATCATTGTGCGGTCCAAAACCATCGCCCGGAGTCACCTAGTGCAG", "binding signal": "10000 fluorescence intensity (a.u.)"}, {"sequence": "AGAATTGATTAGCTCTTGTTTCTATCATGTTAAACACATTCGGAGTCACCTAGTGCAG", "binding signal": "33000 fluorescence intensity (a.u.)"}, {"sequence": "GTTAATTTTGTTTAATTAATGGTGGAAGCAGCCATCATCACGGAGTCACCTAGTGCAG", "binding signal": "38200 fluorescence intensity (a.u.)"}, {"sequence": "CGAGATTGATTAGGACTCGGAATCGATCGGAGTCGGAGTACGGAGTCACCTAGTGCAG", "binding signal": "54800 fluorescence intensity (a.u.)"}, {"sequence": "TAATCTTGAATTATTGATTTATTTATGGCTTCAGCTTTCACGGAGTCACCTAGTGCAG", "binding signal": "7480 fluorescence intensity (a.u.)"}, {"sequence": "TGTGAATGTTGTGATTGAGGTGGTATCAGTATCATATCCGCGGAGTCACCTAGTGCAG", "binding signal": "27000 fluorescence intensity (a.u.)"}, {"sequence": "AGAGGATTGATGAATGCAGCTGCAAGCACAGCACGCAGTACGGAGTCACCTAGTGCAG", "binding signal": "13600 fluorescence intensity (a.u.)"}, {"sequence": "GTTGAACTTATTCCAATCAAGGATCACGCATTCACGTTCACGGAGTCACCTAGTGCAG", "binding signal": "14100 fluorescence intensity (a.u.)"}, {"sequence": "AGGATTGTTTCTGATGATTTGGGCCCGGAAAGACATAAGGCGGAGTCACCTAGTGCAG", "binding signal": "7510 fluorescence intensity (a.u.)"}]}]}
